# Measured values from PubChem BioAssay.
# A number with no mark means an inactive call. For part of these data: Potency and affinity values are given separately. The source made the active and inactive calls. Unless noted, how the calls were made is not given here.
# Legend:
# [1] = antimalarial activity against Dd2 strain (AID 2302;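 active means growth inhibition above 50% at the single 2 µM test dose, taken to imply half-maximal potency below 2 µM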;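 further: 0% = DMSO untreated growth and 100% = chloroquine plus artemisinin killed control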); settings: P. falciparum Dd2 in RBCs, LDH growth readout, 72 h; at 2 µM; hits give high values
# [2] = human hepatoma cell viability loss – ATP luminescence, cytotoxicity control for P. falciparum antimalarial project, primary screen (AID 2303;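 active means inhibition above 50%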;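 further: 0% = DMSO wells and 100% = digitonin-killed cells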); settings: HepG2 viability, 24-48 h, at 10 µM, hits give high values
# [3] = molecular target: L-lactate dehydrogenase (Plasmodium falciparum (isolate CDC / Honduras)) (UniProt Q27743); assay: PfLDH activity inhibition – cell lysate, 3D7 strain, counter-screen for P. falciparum growth inhibition project (AID 2304);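 further: 0% = vehicle and 100% = reference inhibitor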; settings: P. falciparum 3D7 crude extract, LDH APAD/NBT absorbance; at 2 µM; hits give high values
# [4] = inhibition of 3D7 malaria parasite growth – strain 3D7 (AID 2306);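 further: 0% = DMSO wells and 100% = chloroquine plus artemisinin control wells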; settings: P. falciparum 3D7 erythrocytic growth, LDH absorbance, 72 h; at 2 µM; hits give high values
# [5] = molecular target: Plasmodium falciparum protein kinase 6 (PK6, PF3D7_1337100) (UniProt Q8IDW1); assay: PfPK6 kinase inhibitors, biochemical, TCAMS library (AID 1159586); settings: recombinant PfPK6, Kinase-Glo ATP depletion luminescence
# [6] = molecular target: Protein kinase 7 (PK7), Plasmodium falciparum 3D7 (PF3D7_0213400) (UniProt Q7YTF7); assay: inhibition of Plasmodium PK7 catalytic activity – biochemical, TCAMS antimalarial set, Kinase-Glo luminescence (AID 1159587); settings: recombinant PfPK7, Kinase-Glo ATP depletion luminescence
# [7] = molecular target: Calcium-dependent protein kinase 4 (Plasmodium falciparum (isolate 3D7)) (UniProt Q8IBS5); assay: PfCDPK4 kinase inhibitors, biochemical, TCAMS library (AID 1159588; cut-off not given, nearly all actives have IC50 up to about 0.91 µM); settings: recombinant PfCDPK4, Kinase-Glo ATP depletion luminescence
# Calcium-dependent protein kinase 4 (Plasmodium falciparum (isolate 3D7)), sequence (Q8IBS5 whole entry, looked up): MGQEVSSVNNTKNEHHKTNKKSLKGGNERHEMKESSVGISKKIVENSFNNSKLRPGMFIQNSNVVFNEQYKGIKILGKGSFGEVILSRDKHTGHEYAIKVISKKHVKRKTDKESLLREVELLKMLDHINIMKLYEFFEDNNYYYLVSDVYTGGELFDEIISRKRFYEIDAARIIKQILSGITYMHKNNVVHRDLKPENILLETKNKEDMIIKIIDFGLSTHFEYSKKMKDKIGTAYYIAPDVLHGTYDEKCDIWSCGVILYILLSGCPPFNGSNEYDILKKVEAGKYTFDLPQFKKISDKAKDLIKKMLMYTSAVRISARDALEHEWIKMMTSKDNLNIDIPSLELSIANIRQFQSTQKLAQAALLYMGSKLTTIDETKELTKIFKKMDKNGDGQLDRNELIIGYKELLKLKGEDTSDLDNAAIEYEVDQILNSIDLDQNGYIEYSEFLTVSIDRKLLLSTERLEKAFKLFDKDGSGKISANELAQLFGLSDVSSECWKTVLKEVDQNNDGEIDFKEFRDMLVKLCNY
# Plasmodium falciparum protein kinase 6 (PK6, PF3D7_1337100), sequence (Q8IDW1 1-305): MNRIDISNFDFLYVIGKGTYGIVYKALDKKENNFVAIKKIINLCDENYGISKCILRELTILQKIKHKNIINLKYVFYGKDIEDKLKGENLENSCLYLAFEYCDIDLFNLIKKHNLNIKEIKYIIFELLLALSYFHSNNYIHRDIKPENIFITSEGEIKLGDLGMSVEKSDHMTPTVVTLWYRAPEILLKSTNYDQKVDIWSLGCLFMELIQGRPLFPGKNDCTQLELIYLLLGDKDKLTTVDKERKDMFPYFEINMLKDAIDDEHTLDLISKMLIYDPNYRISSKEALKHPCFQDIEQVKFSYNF
# L-lactate dehydrogenase (Plasmodium falciparum (isolate CDC / Honduras)), sequence (Q27743 whole entry, looked up): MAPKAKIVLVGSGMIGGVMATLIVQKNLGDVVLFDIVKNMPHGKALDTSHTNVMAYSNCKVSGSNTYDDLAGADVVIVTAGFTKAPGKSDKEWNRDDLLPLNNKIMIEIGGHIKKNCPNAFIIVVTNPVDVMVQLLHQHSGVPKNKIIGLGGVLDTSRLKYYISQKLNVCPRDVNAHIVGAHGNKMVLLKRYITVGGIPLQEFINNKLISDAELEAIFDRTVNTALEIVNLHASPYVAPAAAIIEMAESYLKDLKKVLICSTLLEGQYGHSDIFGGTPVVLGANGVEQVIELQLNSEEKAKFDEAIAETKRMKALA
# Protein kinase 7 (PK7), Plasmodium falciparum 3D7 (PF3D7_0213400), sequence (Q7YTF7 1-343): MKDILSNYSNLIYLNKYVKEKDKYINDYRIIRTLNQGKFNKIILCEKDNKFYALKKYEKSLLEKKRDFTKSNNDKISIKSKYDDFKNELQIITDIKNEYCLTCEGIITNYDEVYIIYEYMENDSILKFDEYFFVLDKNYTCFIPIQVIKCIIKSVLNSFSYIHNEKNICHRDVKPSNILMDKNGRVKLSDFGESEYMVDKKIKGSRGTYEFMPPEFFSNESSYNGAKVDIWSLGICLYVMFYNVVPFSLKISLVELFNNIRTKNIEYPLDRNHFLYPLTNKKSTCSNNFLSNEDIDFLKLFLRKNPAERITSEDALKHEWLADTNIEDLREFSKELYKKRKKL
SMILES,growth inhibition [1],inhibition [2],inhibition [3] [%],growth inhibition [4],outcome [5],outcome [6],outcome [7]
CC(C)(CNC(=O)C1CCN(CCOc2ccc(Cl)cc2)CC1)c1nc(-c2ccc(Cl)c(O)c2)c(-c2ccncc2)[nH]1,5%,40%,7,102% (active),inactive,inactive,inactive
COc1ccc(-c2cnc3ccc(N4CCCC4)nn23)cc1OC,98% (active),40%,0,98% (active),inactive,inactive,inactive
CS(=O)(=O)CCNCc1cccc(-c2ccc3c(Nc4ccc(Oc5cccnc5)cc4)ccnc3c2)c1,99% (active),27%,4,101% (active),inactive,inactive,inactive
NCc1ccc(Nc2nccc(Nc3ccc(-c4ccccc4)cc3)n2)cc1,98% (active),47%,-1,101% (active),inactive,inactive,inactive
Cn1c(Nc2cc(C(C)(C)C)on2)nc2cc(Nc3ccnc(Nc4cccc(CS(C)(=O)=O)c4)n3)ccc21,94% (active),63% (active),-4,99% (active),inactive,inactive,inactive
CC(C)(CN)c1nc(-c2ccc(Br)c(O)c2)c(-c2ccncc2)[nH]1,97% (active),31%,0,96% (active),inactive,inactive,inactive
CC(C)(CNCc1ccc(Cl)c(Cl)c1)c1nc(-c2ccc(Cl)c(O)c2)c(-c2ccncc2)[nH]1,97% (active),43%,-3,101% (active),inactive,inactive,inactive
CC(C)(CN)c1nc(-c2ccc(Cl)c(O)c2)c(-c2ccnc(N)n2)[nH]1,95% (active),34%,-5,95% (active),inactive,inactive,inactive
CN1CCN(CCCNCc2cccc(Nc3nccc(Nc4ccc(Oc5ccccc5)cc4)n3)c2)CC1,80% (active),97% (active),-2,100% (active),inactive,inactive,inactive
COCCNCc1cccc(-c2ccc3c(Nc4cc(O)c(Cl)cc4F)ccnc3c2)c1,79% (active),-3%,7,101% (active),inactive,inactive,inactive
COc1ccc(C(=O)NCC(C)(C)c2nc(-c3ccc(Cl)c(O)c3)c(-c3ccncc3)[nH]2)cc1OCCN(C(C)C)C(C)C,96% (active),62% (active),4,102% (active),inactive,inactive,inactive
CN(C)Cc1ccc(-c2ccc3c(Nc4ccc(Cl)cc4F)ccnc3c2)o1,99% (active),13%,-3,100% (active),inactive,inactive,inactive
CC(C)(CNC(=O)[C@H]1CCCCN1)c1nc(-c2ccc(Cl)c(O)c2)c(-c2ccncc2)[nH]1,98% (active),6%,-3,98% (active),inactive,inactive,inactive
CCn1c(-c2nonc2N)nc2c(-c3ccc(CO)o3)ncc(OCCCN)c21,97% (active),-12%,-3,93% (active),inactive,inactive,inactive
Cc1cc(F)ccc1-c1nc(Nc2ccncc2)c2ccn(C)c2n1,8%,9%,5,89% (active),inactive,inactive,inactive
COc1ccc(-c2cnc3ccc(NCCCO)nn23)cc1OC,90% (active),9%,-1,98% (active),inactive,inactive,inactive
COc1ccc(CNCC(C)(C)c2nc(-c3ccc(Cl)c(O)c3)c(-c3ccncc3)[nH]2)cc1,99% (active),76% (active),1,101% (active),inactive,inactive,inactive

SMILES,growth inhibition [1],inhibition [2],inhibition [3] [%],growth inhibition [4],outcome [5],outcome [6],outcome [7]
CC(C)(C)CNCC(C)(C)c1nc(-c2ccc(Cl)c(O)c2)c(-c2ccncc2)[nH]1,98% (active),42%,5,101% (active),inactive,inactive,inactive
CNC(=O)c1ccccc1Nc1nc(Nc2ccc(C(=O)O)cc2)ncc1Cl,92% (active),60% (active),-2,92% (active),inactive,inactive,inactive
N#Cc1ccc(-c2cnc3ccc(NCCc4cccnc4)nn23)cc1,81% (active),27%,6,99% (active),inactive,inactive,inactive
CN(C)CCN(C)Cc1ccc(-c2ccc3c(Nc4ccc(Cl)cc4F)ccnc3c2)o1,76% (active),20%,1,100% (active),inactive,inactive,inactive
CC(C)(CN)c1nc(-c2ccc(Cl)c(O)c2)c(-c2ccncc2)[nH]1,98% (active),34%,0,97% (active),inactive,inactive,inactive
COc1cccc(CNCC(C)(C)c2nc(-c3ccc(Cl)c(O)c3)c(-c3ccncc3)[nH]2)c1,98% (active),74% (active),-9,101% (active),inactive,inactive,inactive
N#CCc1ccc(Nc2nccc(Nc3ccc(Oc4ccccc4)cc3)n2)cc1,47%,-1%,6,98% (active),inactive,inactive,inactive
COc1cccc(Nc2nccc(-c3c(-c4cccc(NC(=O)c5c(F)cccc5F)c4)nn4ccccc34)n2)c1,98% (active),35%,-2,98% (active),inactive,inactive,inactive
CN(C(=O)c1cc2c(-c3cncnc3)cccc2[nH]1)c1ccccc1,99% (active),1%,0,92% (active),inactive,inactive,inactive
CN(C)CCOc1ccc(-c2cc(-c3ccc(Cl)c(O)c3)c(-c3ccnc(N)n3)o2)cc1,95% (active),43%,2,100% (active),inactive,inactive,inactive
CN1CCN(Cc2ccc(-c3ccc4c(Nc5cc(O)c(Cl)cc5F)ccnc4c3)o2)CC1,99% (active),2%,-4,100% (active),inactive,inactive,inactive
COc1ccc2nc(-c3cc(-c4ccc(NC(C)=O)cc4)cnc3N)[nH]c2c1,73% (active),55% (active),-1,93% (active),inactive,inactive,inactive
COc1ccc(-c2cnn3ccc(Nc4cc(OC)c(OC)c(OC)c4)nc23)cc1OC,100% (active),57% (active),-4,98% (active),inactive,inactive,inactive
Cc1ccc(O)cc1Nc1ccnc2cc(-c3cccc(CNCCS(C)(=O)=O)c3)ccc12,100% (active),9%,2,99% (active),inactive,inactive,inactive
c1cncc(Oc2ccc(Nc3ccnc4cc(-c5cccc(CNCCN6CCOCC6)c5)ccc34)cc2)c1,99% (active),14%,4,101% (active),inactive,inactive,inactive
CCn1c(-c2nonc2N)nc2c(-c3cccc(NC(=O)Nc4ccc(Cl)cc4)c3)ncc(OCCCN)c21,72% (active),26%,-1,96% (active),inactive,inactive,inactive
